Results published in PubChem BioAssay AID894 (National Center for Advancing Translational Sciences (NCATS), 2007).
Screen size: about 150,000 compounds; about 6,500 (4.3%) were called active. Another 12% or so got no clear call; they are omitted. The sample holds actives, similar compounds and a random draw of the others, so the mix is not that of the screen. A number with no mark means an inactive call. The call rests on the fitted dose curve; in most records, active means well fitted inhibition curve with a large enough effect (not every such curve was filed as active); inconclusive means small, poorly fitted or top-dose-only effect, or another doubt; inactive means no such curve, though single readings can be large or run the other way.
On the % scale 0 is the no-effect control and ±100 the full control effect; potency means the concentration at half of the fitted maximal effect.

Each molecule was assayed against 15-hydroxyprostaglandin dehydrogenase [NAD(+)] (Homo sapiens) (UniProt P15428) (assay: qHTS Assay for Inhibitors of HPGD (15-Hydroxyprostaglandin Dehydrogenase)). Conditions: purified HPGD, NADH fluorescence kinetic, PGE2 substrate; activity change, negative = inhibition: active compounds read low.
15-hydroxyprostaglandin dehydrogenase [NAD(+)] (Homo sapiens), sequence (P15428 whole entry, looked up): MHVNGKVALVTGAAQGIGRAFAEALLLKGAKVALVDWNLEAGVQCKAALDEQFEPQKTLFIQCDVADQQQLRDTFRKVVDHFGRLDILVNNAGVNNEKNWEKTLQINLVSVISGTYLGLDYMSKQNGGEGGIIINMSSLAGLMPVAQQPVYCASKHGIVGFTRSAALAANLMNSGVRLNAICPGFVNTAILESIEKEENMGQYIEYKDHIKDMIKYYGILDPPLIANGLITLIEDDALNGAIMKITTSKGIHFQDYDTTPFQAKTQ
Outline: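 20 nM HPGD preincubated 15 min at room temperature with compound in 50 mM Tris-HCl pH 8, 0.01% Tween 20. Started with 1 mM NAD+ and 30 uM prostaglandin E2; NADH fluorescence (360/450 nm) read 5 times over 30-s intervals, last minus first.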
`COc1ccc(-n2c(C)cc(C(=O)CN3C(=O)NC4(CCc5ccccc54)C3=O)c2C)cc1` (stereo not drawn) gave an activity change, negative = inhibition of -8.92%. For `O=C(CCC(=O)c1cccs1)NCc1ccccc1`, the Potency was 31.6 µM (active). `Cc1cccc(N2Cc3ccccc3C2=NC(=O)c2ccc(Cl)nc2)c1` gave an activity change, negative = inhibition of -15.5%. In the case of `CC(O)c1nc2ccccc2n1Cc1ccc([N+](=O)[O-])cc1` (stereo not drawn), the activity change, negative = inhibition is reported as -6.78%. `CC(CNc1ccc([N+](=O)[O-])c2cccnc12)Nc1c([N+](=O)[O-])cc(C(F)(F)F)cc1[N+](=O)[O-]` (stereo not drawn) gave an activity change, negative = inhibition of -20.4%. In the case of `Cc1ccc(O)c(-c2cc(C(=O)Nc3c(C)n(C)n(-c4ccccc4)c3=O)[nH]n2)c1`, the Potency is reported as 20 µM (active). `Cc1cccc(C)c1NC(=O)C(c1ccccc1)N1CC(=O)Nc2ccccc21` (stereo not drawn) was tested, and the activity change, negative = inhibition was -5.54%. `Cc1ccc(NC(=S)NCc2ccccc2Cl)c(C)c1` gave an activity change, negative = inhibition of -27.2%. `COc1nc(N(C)C)nc(N2CC(=O)N(CCNS(=O)(=O)c3ccc(C)cc3)C2=N)n1` showed an activity change, negative = inhibition of -10.5%. `Cc1ccc(-c2c(C)n([O-])c3c([n+]2=O)CCC3)cc1` showed an activity change, negative = inhibition of -24.7%. Work on `COc1ccc(-c2csc(NC(=O)COC(=O)c3ccc(Br)o3)n2)cc1` yielded an activity change, negative = inhibition of -1.93%. `S=C(NCC1COc2ccccc2O1)Nc1ccc(Br)cc1` (stereo not drawn) was tested, and the activity change, negative = inhibition was -26.7%. `CCc1nnc(NC(=O)c2cccs2)s1` gave an activity change, negative = inhibition of -9.46%. With `O=C(COC(=O)c1ccc(Cl)nc1)NCc1ccc2c(c1)OCO2` the activity change, negative = inhibition was -9.81%. `CCOC(=O)N1CCN(C(=O)C2CCN(Cc3ccc(OC)cc3OC)CC2)CC1` gave an activity change, negative = inhibition of -11.3%. For `COc1ccc(C(=O)NNC(=S)NC(=O)c2ccccc2[N+](=O)[O-])cc1`, the activity change, negative = inhibition was -1.33%. In the case of `CCOC(=O)/C=C/C(=O)OCC(=O)NC(c1ccccc1)c1ccccc1`, the activity change, negative = inhibition is reported as -29.7%. For `CC/C=C\C/C=C\C/C=C\C/C=C\C/C=C\C/C=C\CCC(=O)NCCc1ccc(O)c(O)c1`, the activity change, negative = inhibition was -14.7%. Molecule `Cc1ccc(NC(=S)NC(=O)/C=C/c2ccc(Cl)cc2)cc1` has an activity change, negative = inhibition of -18.9%. `CCOc1ccccc1C(=O)NCc1ccco1` was tested, and the Potency was 22.4 µM (active). In the case of `COc1ccc([N+](=O)[O-])cc1N(CC(O)Cn1nnc2ccccc21)S(=O)(=O)c1ccc(C)cc1` (stereo not drawn), the Potency is reported as 28.2 µM (active). With `CC(Oc1ccccc1F)C(=O)NN` (stereo not drawn) the activity change, negative = inhibition was -6.91%. In the case of `CSCCC(NC(=O)COc1ccccc1)C(=O)Nc1ccc(C)cc1` (stereo not drawn), the activity change, negative = inhibition is reported as -0.719%. Work on `Cc1cc(C)c(C#N)c(SCc2ccccc2C(=O)O)n1` yielded an activity change, negative = inhibition of -15%. For `Cc1cc(C)nc(NC(=O)c2cccc([N+](=O)[O-])c2)c1`, the activity change, negative = inhibition was -3.35%. In the case of `Clc1ccccc1CSc1nnc(-c2ccco2)c(-c2ccco2)n1`, the Potency is reported as 12.6 µM (active). In the case of `Cc1ccc(C2CC(=O)NC(SCC(=O)OCc3ccccc3)=C2C#N)o1` (stereo not drawn), the activity change, negative = inhibition is reported as -25.8%. Work on `CCOc1ccc(C(=O)NC(=S)Nc2ccc(NC(=O)C(C)C)cc2)cc1[N+](=O)[O-]` yielded an activity change, negative = inhibition of -3.94%. With `COc1ccccc1N1CCN(C(=O)c2cc(-c3ccc(Br)cc3)on2)CC1` the activity change, negative = inhibition was -29.1%. With `COc1ccc(Cl)cc1NC(=O)Cn1nc(-c2ccc(C)cc2)n(C)c1=S` the activity change, negative = inhibition was -0.416%. Molecule `COCCNc1nc(N)c([N+](=O)[O-])c(NCCO)n1` has an activity change, negative = inhibition of -10.5%. In the case of `Cc1cccc(N2CCN(C(=O)/C=C/c3ccco3)CC2)c1C`, the activity change, negative = inhibition is reported as -20.4%. With `CCc1c(C)[nH]c(=S)c(C#N)c1C` the Potency was 35.5 µM (active). Work on `CN(C)S(=O)(=O)c1cc(NC(=O)CN2C(=O)NC3(CCCc4ccccc43)C2=O)ccc1Cl` (stereo not drawn) yielded an activity change, negative = inhibition of -12.7%. `O=C(NCc1ccco1)c1ccc(Cn2c(=O)c3sccc3n(Cc3ccc(F)cc3)c2=O)cc1` gave an activity change, negative = inhibition of -17.7%. In the case of `CCCOc1ccc(NC(=O)CC2C(=O)N(C)C(=S)N2Cc2ccc3c(c2)OCO3)cc1` (stereo not drawn), the activity change, negative = inhibition is reported as -0.216%. For `CCO/N=C(/C)c1c(O)cc(-c2ccccc2)n(-c2ccccc2)c1=O`, the activity change, negative = inhibition was -9.45%. `COc1ccccc1NC(=O)C1=C(C)NC2=C(C(=O)CCC2)C1c1ccc(C)o1` (stereo not drawn) showed an activity change, negative = inhibition of -4.54%. In the case of `Nc1nc(SCc2ccccc2Cl)n[nH]1`, the activity change, negative = inhibition is reported as -3%. `COc1ccc(C(=O)c2c(C)oc3cc([N+](=O)[O-])c(O)c([N+](=O)[O-])c23)cc1` was tested, and the Potency was 14.1 µM (active). In the case of `CC1=C(C(N)=O)C(c2ccc3c(c2)OCO3)n2nc(-c3cccc(C)c3)nc2N1` (stereo not drawn), the activity change, negative = inhibition is reported as -3.51%. `Cc1cc(C)nc(SC2CCCCC2NS(=O)(=O)c2ccc(Cl)cc2)n1` (stereo not drawn) gave an activity change, negative = inhibition of -1.86%. With `Cc1nnc(SCc2cc(=O)[nH]c(N3CCN(Cc4ccccc4)CC3)n2)s1` the Potency was 10 µM (active). With `COC(=O)c1ccc(/C=N\n2c(C)nnc2C)cc1` the activity change, negative = inhibition was -12.4%. Molecule `CCN(CC)S(=O)(=O)c1cc([N+](=O)[O-])ccc1N=Nc1c(O)n(C)c2ccccc12` has an activity change, negative = inhibition of -5.63%. With `Nc1nc(NC(=O)/C=C/c2ccccc2)nn1-c1ccccc1` the activity change, negative = inhibition was -3.01%. For `CC(OC(=O)c1ccccc1N1C(=O)C2C3CCC(C3)C2C1=O)C(=O)c1ccccc1` (stereo not drawn), the activity change, negative = inhibition was -11.4%. `COc1cc(NS(=O)(=O)c2ccc(N=Cc3c(C)[nH]n(-c4ccccc4)c3=O)cc2)nc(OC)n1` showed an activity change, negative = inhibition of -14.8%. Molecule `O=C(CSc1nnc(-c2cccnc2)n1CCc1ccccc1)NCc1ccccc1` has an activity change, negative = inhibition of -12.6%. With `COc1ccccc1CNc1ncnc2ccc(-c3c(C)noc3C)cc12` the Potency was 6.31 µM (active). In the case of `Cc1cc2oc(C(=O)Nc3c(C)n(C)n(-c4ccccc4)c3=O)c(C)c2cc1Cl`, the activity change, negative = inhibition is reported as -3.54%. With `COc1cccc(N(CC(=O)N2CCc3ccccc3C2)S(C)(=O)=O)c1` the activity change, negative = inhibition was -5.24%. Work on `COc1ccc(N(C(=O)c2cccnc2)S(=O)(=O)c2ccc3c(c2)n(C)c(=O)n3C)cc1` yielded an activity change, negative = inhibition of -4.39%. `Cc1ccc(C(=O)NC(C)c2ccccc2)cc1Br` (stereo not drawn) showed an activity change, negative = inhibition of -29.6%. `O=C(CS(=O)(=O)Cc1ccccc1)NCC1CCCO1` (stereo not drawn) gave an activity change, negative = inhibition of -19.1%. With `Cc1noc(C)c1S(=O)(=O)N1CCCC(C(=O)Nc2nccs2)C1` (stereo not drawn) the Potency was 35.5 µM (active). `CCCCC/C=C\C/C=C\CCCCCCCCCC(=O)NCC(=O)O` was tested, and the activity change, negative = inhibition was -8.47%. For `COc1ccc(-c2csc(NC(=O)COC(=O)Cc3ccc(Cl)cc3Cl)n2)cc1`, the activity change, negative = inhibition was -9.05%. With `COc1ccccc1-c1cc(C(=O)NCCCn2ccnc2)no1` the activity change, negative = inhibition was -21.8%. For `COc1ccc(/C=C(\C#N)C(=O)NCCCn2ccnc2)cc1`, the activity change, negative = inhibition was -18.4%. Molecule `NC1CCN(O)C1=O` (stereo not drawn) has an activity change, negative = inhibition of -4.5%. `CCOC(=O)c1c(NC(=O)CSc2nnc(CN3CCOCC3)n2C)sc2c1CCCC2` gave an activity change, negative = inhibition of -2.63%. Work on `COc1cc(C(=O)Nc2nccs2)cc(OC)c1OC` yielded an activity change, negative = inhibition of -15.1%. In the case of `C=CCNC(=O)CSc1nc2sc(C)c(C)c2c(=O)[nH]1`, the Potency is reported as 14.1 µM (active). `c1nc(COc2nsnc2N2CCOCC2)cs1` was tested, and the Potency was 31.6 µM (active). Work on `Cc1cc(C(F)(F)F)n2ncc(-c3ccccc3)c2n1` yielded an activity change, negative = inhibition of -0.556%. With `Cc1ccc(C(=O)c2c(NC(=O)c3ccccc3)sc(C)c2C)cc1` the Potency was 14.1 µM (active). `CC(=O)NNC1=Nc2ccccc2N(C)C(C)C1` (stereo not drawn) gave an activity change, negative = inhibition of 0.367%. For `Cc1ccc2c(c1)C1CN(C)CCC1N2C(=O)c1ccccc1NS(=O)(=O)c1ccc(F)cc1C` (stereo not drawn), the activity change, negative = inhibition was -6.43%. With `Cc1cccc(C(=O)NCC(=O)OCC(=O)N2CC3(C)CC2CC(C)(C)C3)c1` (stereo not drawn) the activity change, negative = inhibition was -5.91%. In the case of `O=C(Cn1[nH]c(=O)c2ccccc2c1=O)Nc1cccc(-c2nnc3n2CCCCC3)c1`, the Potency is reported as 14.1 µM (active). For `COc1ccc2c(Cl)c(C(=O)NCc3ccco3)sc2c1`, the Potency was 14.1 µM (active). `O=C(NCC1CCCO1)C(C(=O)c1ccccc1)n1cc(Cl)ccc1=O` (stereo not drawn) gave an activity change, negative = inhibition of -7.62%. With `O=C1NC(c2ccccc2)=NC1(Nc1ccccn1)C(F)(F)F` (stereo not drawn) the activity change, negative = inhibition was -0.712%. In the case of `O=C(NCc1ccc2c(c1)OCO2)C12CC3CC(CC(C3)C1)C2`, the Potency is reported as 31.6 µM (active). In the case of `CCS(=O)(=O)n1nc(-c2ccc(OC)cc2)nc1SC`, the activity change, negative = inhibition is reported as -4.54%. Work on `Cc1ccn(-c2cccc(-n3ccc(C)n3)n2)n1` yielded an activity change, negative = inhibition of -19.2%. `COc1ccc(-c2cn(-c3ccc(OC)cc3)c(=S)[nH]2)cc1` was tested, and the Potency was 25.1 µM (active). `CCOC(=O)c1cc2n(c1N)-c1ccccc1C2=O` was tested, and the Potency was 31.6 µM (active). Molecule `COc1ccc(C)cc1NC(=O)CSc1ccc(Cl)cc1` has an activity change, negative = inhibition of -13.4%. In the case of `Cc1ccccc1N/C(SCc1ccc(Cl)cc1)=C(/C#N)C(N)=O`, the activity change, negative = inhibition is reported as -18.2%. For `Cc1ccc(C(=O)Nc2c(C#N)c(C)c(C)n2Cc2ccccc2)cc1`, the activity change, negative = inhibition was -7.72%. For `COc1ccc(OCc2cn3c(C)cc(C)nc3n2)cc1`, the activity change, negative = inhibition was -7.95%. `CC(Sc1nnc2c(n1)C1CCC2(C)C1(C)C)C(=O)Nc1ccccc1` (stereo not drawn) was tested, and the activity change, negative = inhibition was -10.3%. Molecule `Cc1ncn(C23CC4CC(CC(O)(C4)C2)C3)n1` has an activity change, negative = inhibition of -6.48%. `COc1ccccc1N1CCN(C(=O)c2cc(-c3ccc(Cl)c(Cl)c3)on2)CC1` showed an activity change, negative = inhibition of -13.7%. Work on `N#C/C(=C(\O)CCl)c1nnc2n1CCCCC2` yielded an activity change, negative = inhibition of 1.76%. Work on `COc1cc(NC(=O)c2cc([N+](=O)[O-])ccc2Br)ccc1NC(=O)c1ccco1` yielded an activity change, negative = inhibition of -20.2%.
